{"source": "PubChem BioAssay", "data": [{"biological_target": "Torsin-1A (Homo sapiens) (UniProt O14656)", "sequence (O14656 whole entry, looked up)": "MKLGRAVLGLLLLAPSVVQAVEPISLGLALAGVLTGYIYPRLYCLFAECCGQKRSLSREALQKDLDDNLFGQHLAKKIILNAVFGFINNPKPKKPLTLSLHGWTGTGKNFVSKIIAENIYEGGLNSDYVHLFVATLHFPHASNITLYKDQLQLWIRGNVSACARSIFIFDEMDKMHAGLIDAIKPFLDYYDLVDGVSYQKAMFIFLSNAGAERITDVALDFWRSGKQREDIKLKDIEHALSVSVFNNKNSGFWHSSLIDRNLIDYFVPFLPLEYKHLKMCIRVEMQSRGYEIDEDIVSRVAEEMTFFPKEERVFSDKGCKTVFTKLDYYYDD", "experiment": "small-molecule binders of mutant TOR1A in lysate, primary screen, cell lysate, small-molecule microarray, COS7 lysate, 635/667 nm fluorescence (AID 1150);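 note: score pools 667 nm emission and signal to noise measuring lysate protein binding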", "conditions": "COS7 hTOR1A mutant lysate, 635 nm fluorescence, higher = more signal", "values": [{"smiles": "COC(=O)[C@@]1(Cc2ccc(OC)cc2)[C@H]2c3cc(C(=O)N4CCCC4)n(Cc4nc5ccccc5[nH]4)c3C[C@H]2CN1C(=O)c1ccccc1", "composite z-score": 1.7}, {"smiles": "COc1ccc(NC(=O)O[C@H]2[C@H](OC(=O)c3cc4ccccc4[nH]3)[C@@H](OC(=O)c3cc4ccccc4[nH]3)[C@@H](OC)O[C@@H]2CO)cc1", "composite z-score": 0.291}, {"smiles": "C=C(CCCC)C(=O)CC[C@@H](OC(C)=O)c1ccc(CO)o1", "composite z-score": 0.232}, {"smiles": "O=C1[C@H]2C=C(I)[C@H](C[C@@H]2OCCCCO)[C@@]12CO2", "composite z-score": 0.625}, {"smiles": "COCCCNC(=O)[C@@]1(Cc2ccccc2)N=C(c2ccc(OCCCO)cc2)O[C@H]1c1ccccc1CN=[N+]=[N-]", "composite z-score": 0.37}, {"smiles": "CN(C)CCCCCCNC(=O)[C@@H]1C[C@@H]2C(=O)N3CCC[C@H]3C(=O)N2[C@@H]1c1ccc(O)cc1", "composite z-score": 1.46}, {"smiles": "COc1ccc([C@H]2C[C@H]3C(Br)=C[C@@]2(CO)C(=O)[C@]32CO2)cc1", "composite z-score": -0.83}, {"smiles": "C=CCNC(=O)[C@@H]1[C@H]2C(=O)O[C@H](c3ccccc3)[C@H](c3ccccc3)N2[C@H](c2ccc(OCCO)cc2)[C@@]12C(=O)N(C(=O)OCCOC)c1ccc(C#CCNC(N)=O)cc12", "composite z-score": 0.733}, {"smiles": "CS(=O)(=O)CCOC(=O)C1=CC(CCCO)=CC(c2ccc(CN3CCCC3)cc2)N(Cc2cccc(OC(F)(F)F)c2)C=C1C(=O)OCCS(C)(=O)=O", "note": "(stereo not given)", "composite z-score": 1.33}, {"smiles": "COCCOC(=O)N1C(=O)[C@@]2(c3cc(C#CC4(O)CCCCCC4)ccc31)[C@H](C(=O)Nc1nc3ccccc3s1)[C@H]1C(=O)O[C@H](c3ccccc3)[C@H](c3ccccc3)N1[C@@H]2c1ccc(OCCO)cc1", "composite z-score": 0.849}, {"smiles": "[N-]=[N+]=Nc1ccccc1C[C@]1(C(=O)NCC(O)CO)N=C(c2ccc(OCCCO)cc2)O[C@H]1c1ccccc1", "note": "(stereo not given in full)", "composite z-score": 0.089}, {"smiles": "[N-]=[N+]=NCc1ccccc1C[C@@]1(C(=O)NCC(O)CO)N=C(c2ccc(OCCCO)cc2)O[C@@H]1c1ccccc1", "note": "(stereo not given in full)", "composite z-score": 1.14}, {"smiles": "C=CCN1C(=O)[C@]2(O[C@H](CCO)[C@@H]([Si](C)(C)c3ccc(OC)cc3)[C@@H]2C)c2cc(N(C=O)c3ccccc3)ccc21", "composite z-score": 0.0507}, {"smiles": "Cc1ccc(S(=O)(=O)N2C[C@@H](C(=O)O)[C@H](Sc3ccccc3)C[C@H]2c2ccccc2)cc1", "composite z-score": 0.714}, {"smiles": "COC(=O)[C@]1(Cc2ccccc2)N=C(c2ccc(OCCCO)cc2)O[C@@H]1c1ccccc1N=[N+]=[N-]", "composite z-score": 0.0366}, {"smiles": "C=CC[C@]1(C(N)=O)N=C(c2ccc(OCCCO)cc2)O[C@H]1c1ccccc1", "composite z-score": 2.33}, {"smiles": "[N-]=[N+]=Nc1ccccc1[C@H]1OC(c2ccc(OCCCO)cc2)=N[C@@]1(Cc1ccccc1)C(=O)N1CCOCC1", "composite z-score": 0.212}, {"smiles": "O=C1NC(=O)C2C1C=CC(C(O)c1ccc(-c3ccccc3)s1)N2Nc1ccc(Cl)cc1Cl", "note": "(stereo not given)", "composite z-score": 0.14}, {"smiles": "NCCCCCNC(=O)[C@H]1C[C@H]2C(=O)N3CCC[C@H]3C(=O)N2[C@H]1c1ccc(O)cc1", "composite z-score": 1.09}, {"smiles": "CC(=O)n1cc(C(O)C2C=CC3C(=O)NC(=O)C3N2Nc2ccccn2)c2ccccc21", "note": "(stereo not given)", "composite z-score": 0.153}, {"smiles": "CO[C@H]1O[C@H](CO)[C@@H](OC(=O)Nc2cccc(F)c2)[C@H](OC(=O)Nc2ccccc2)[C@H]1OC(=O)Nc1ccccc1", "composite z-score": 0.616}, {"smiles": "CO[C@H]1O[C@H](CO)[C@@H](OC(=O)Nc2ccccc2-c2ccccc2)[C@H](OC(=O)Nc2ccccc2-c2ccccc2)[C@@H]1OC(=O)Nc1ccccc1-c1ccccc1", "composite z-score": 0.53}, {"smiles": "O=C(NCc1ccccc1)[C@@H]1c2ccccc2C(=O)N(C2Cc3ccccc3C2)[C@H]1c1ccc(CO)cc1", "composite z-score": 0.165}, {"smiles": "O=C1C2C=CC(C(O)c3ccc(-c4ccccc4)s3)N(Nc3ccccc3)C2C(=O)N1c1ccccc1", "note": "(stereo not given)", "composite z-score": 1.21}, {"smiles": "Cc1c(NC(=O)/C(C#N)=C/c2cccc([N+](=O)[O-])c2)c(=O)n(-c2ccccc2)n1C", "composite z-score": 1.12}, {"smiles": "O=C1C2C=CC(C(O)c3c(F)cccc3Cl)N(Nc3ccccc3F)C2C(=O)N1c1ccccc1", "note": "(stereo not given)", "composite z-score": 0.301}, {"smiles": "NCCCCCCNC(=O)[C@H]1C[C@H]2C(=O)N[C@@H](Cc3ccccc3)C(=O)N2[C@H]1c1cccc(OCCO)c1", "composite z-score": 0.916}, {"smiles": "CN(C)CCCC[C@@H]1NC(=O)[C@H]2C[C@@H](C(=O)NCCCCCN)[C@@H](c3cccc(OCCO)c3)N2C1=O", "composite z-score": 2.15}, {"smiles": "O=C(NCCN1CCOCC1)[C@@H]1c2ccccc2C(=O)N(Cc2cc(C(F)(F)F)cc(C(F)(F)F)c2)[C@H]1c1ccc(CO)cc1", "composite z-score": 0.133}, {"smiles": "COc1ccc([Si](C)(C)[C@@H]2[C@@H](CC(=O)N3Cc4ccccc4C[C@H]3CO)O[C@]3(C(=O)N(Cc4cccc(N5CCC5=O)c4)c4ccccc43)[C@H]2C)cc1", "composite z-score": 0.61}]}]}
